# Experimental data published in article PMC11006913.
# Numbering of substitutions follows the chain as printed.
# Legend:
# Test in all cases: PBM; 200 nM protein, PBS
# Details in all cases: dsDNA, one strand shown
# [1] = target: MSX2 (Homo sapiens, UniProt P35548 130-214, R199I)
# [2] = target: MSX2 (Homo sapiens, UniProt P35548 130-214)
# [3] = target: MSX2 (Homo sapiens, UniProt P35548 130-214, F161Y)
# [4] = target: T1, PAX4 (Homo sapiens, UniProt O43316 9-242)
# T1 sequence: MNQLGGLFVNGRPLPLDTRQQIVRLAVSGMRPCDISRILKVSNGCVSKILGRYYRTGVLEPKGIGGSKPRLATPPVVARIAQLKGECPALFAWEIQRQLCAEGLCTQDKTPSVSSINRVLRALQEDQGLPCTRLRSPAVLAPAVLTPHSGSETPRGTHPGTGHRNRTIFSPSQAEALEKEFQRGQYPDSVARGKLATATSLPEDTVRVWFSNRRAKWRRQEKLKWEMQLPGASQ
# [5] = target: T2, PAX4 (Homo sapiens, UniProt O43316 9-242, R200Q)
# T2 sequence: T1 sequence with R192Q
# [6] = target: T3, PAX4 (Homo sapiens, UniProt O43316 9-242, F177V)
# T3 sequence: T1 sequence with F169V
# [7] = target: T4, PAX4 (Homo sapiens, UniProt O43316 9-242, R227W)
# T4 sequence: T1 sequence with R219W
# [8] = target: T5, NKX2-6 (Homo sapiens, UniProt A6NCS4 118-204, R150C)
# T5 sequence: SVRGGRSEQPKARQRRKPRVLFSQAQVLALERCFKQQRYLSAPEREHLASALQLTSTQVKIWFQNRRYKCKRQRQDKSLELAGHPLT
# [9] = target: ALX1 (Homo sapiens, UniProt Q15699 118-204, L144V)
# ALX1 (Homo sapiens, UniProt Q15699 118-204, L144V), sequence (Q15699 118-204 L144V): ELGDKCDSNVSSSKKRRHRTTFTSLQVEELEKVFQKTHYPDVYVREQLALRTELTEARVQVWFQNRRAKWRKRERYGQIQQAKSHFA
# [10] = target: ALX1 (Homo sapiens, UniProt Q15699 118-204, L144R)
# ALX1 (Homo sapiens, UniProt Q15699 118-204, L144R), sequence (Q15699 118-204 L144R): as the sequence (Q15699 118-204 L144V) above, with V27R counted along it
# [11] = target: ALX1 (Homo sapiens, UniProt Q15699 118-204)
# ALX1 (Homo sapiens, UniProt Q15699 118-204), sequence (Q15699 118-204): as the sequence (Q15699 118-204 L144V) above, with V27L counted along it
# [12] = target: HOXD13 (Homo sapiens, UniProt P35453 263-343, T313R)
# HOXD13, sequence (P35453 263-343 T313R): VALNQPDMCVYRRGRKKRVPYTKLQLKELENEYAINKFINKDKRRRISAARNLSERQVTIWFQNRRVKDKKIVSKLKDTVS
# [13] = target: ALX4 (Homo sapiens, UniProt Q9H161 200-286)
# ALX4 (Homo sapiens, UniProt Q9H161 200-286), sequence (Q9H161 200-286): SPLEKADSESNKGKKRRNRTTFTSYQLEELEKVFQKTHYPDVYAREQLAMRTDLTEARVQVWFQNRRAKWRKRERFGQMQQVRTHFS
# [14] = target: ALX4 (Homo sapiens, UniProt Q9H161 200-286, Q225E)
# ALX4 (Homo sapiens, UniProt Q9H161 200-286, Q225E), sequence (Q9H161 200-286 Q225E): as the sequence (Q9H161 200-286) above, with Q26E counted along it
# [15] = target: PROP1 (Homo sapiens, UniProt O75360 56-141)
# PROP1 (Homo sapiens, UniProt O75360 56-141), sequence (O75360 56-141): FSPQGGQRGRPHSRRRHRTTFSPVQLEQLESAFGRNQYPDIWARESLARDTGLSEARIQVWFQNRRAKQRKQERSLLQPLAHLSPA
# [16] = target: PROP1 (Homo sapiens, UniProt O75360 56-141, R99H)
# PROP1 (Homo sapiens, UniProt O75360 56-141, R99H), sequence (O75360 56-141 R99H): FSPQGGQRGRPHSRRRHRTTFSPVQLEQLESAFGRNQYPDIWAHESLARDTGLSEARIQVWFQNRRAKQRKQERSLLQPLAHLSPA
# [17] = target: PROP1 (Homo sapiens, UniProt O75360 56-141, F88S)
# PROP1 (Homo sapiens, UniProt O75360 56-141, F88S), sequence (O75360 56-141 F88S): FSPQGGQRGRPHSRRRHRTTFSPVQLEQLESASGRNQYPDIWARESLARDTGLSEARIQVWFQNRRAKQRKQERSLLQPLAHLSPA
# MSX2 (Homo sapiens, UniProt P35548 130-214, F161Y), sequence (P35548 130-214 F161Y): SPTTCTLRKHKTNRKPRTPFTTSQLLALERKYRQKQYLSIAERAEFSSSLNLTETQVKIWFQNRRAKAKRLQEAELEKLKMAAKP
# MSX2 (Homo sapiens, UniProt P35548 130-214, R199I), sequence (P35548 130-214 R199I): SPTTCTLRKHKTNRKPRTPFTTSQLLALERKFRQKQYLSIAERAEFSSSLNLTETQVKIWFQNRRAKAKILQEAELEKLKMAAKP
# MSX2 (Homo sapiens, UniProt P35548 130-214), sequence (P35548 130-214): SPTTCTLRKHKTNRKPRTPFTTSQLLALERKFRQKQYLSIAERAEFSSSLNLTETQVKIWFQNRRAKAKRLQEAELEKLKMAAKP
sequence,measurement,setting,value
CCGGACCA,binding signal,[1],"9.46 upbm affinity estimate (log intensity, higher = more binding, comparable within an allelic series)"
same,binding signal,[2],"9.39 upbm affinity estimate (log intensity, higher = more binding, comparable within an allelic series)"
same,binding signal,[3],"9.4 upbm affinity estimate (log intensity, higher = more binding, comparable within an allelic series)"
AGGGGGGG,binding signal,[4],"9.16 upbm affinity estimate (log intensity, higher = more binding, comparable within an allelic series)"
same,binding signal,[5],"9.15 upbm affinity estimate (log intensity, higher = more binding, comparable within an allelic series)"
same,binding signal,[6],"8.93 upbm affinity estimate (log intensity, higher = more binding, comparable within an allelic series)"
same,binding signal,[7],"9.07 upbm affinity estimate (log intensity, higher = more binding, comparable within an allelic series)"
ACCGCCGG,binding signal,[8],"9.49 upbm affinity estimate (log intensity, higher = more binding, comparable within an allelic series)"
TTAATGAA,binding signal,[9],"11 upbm affinity estimate (log intensity, higher = more binding, comparable within an allelic series)"
same,binding signal,[10],"10.7 upbm affinity estimate (log intensity, higher = more binding, comparable within an allelic series)"
same,binding signal,[11],"11.5 upbm affinity estimate (log intensity, higher = more binding, comparable within an allelic series)"
CTGGCGGC,binding signal,[12],"9.52 upbm affinity estimate (log intensity, higher = more binding, comparable within an allelic series)"
CGGGGGTC,binding signal,[8],"9.26 upbm affinity estimate (log intensity, higher = more binding, comparable within an allelic series)"
ATTAATCA,binding signal,[13],"13.7 upbm affinity estimate (log intensity, higher = more binding, comparable within an allelic series)"
same,binding signal,[14],"12.7 upbm affinity estimate (log intensity, higher = more binding, comparable within an allelic series)"
same,binding signal,[9],"11.5 upbm affinity estimate (log intensity, higher = more binding, comparable within an allelic series)"
same,binding signal,[10],"11.3 upbm affinity estimate (log intensity, higher = more binding, comparable within an allelic series)"
same,binding signal,[11],"12 upbm affinity estimate (log intensity, higher = more binding, comparable within an allelic series)"
GATAATGA,binding signal,[13],"12.7 upbm affinity estimate (log intensity, higher = more binding, comparable within an allelic series)"
same,binding signal,[4],"11.4 upbm affinity estimate (log intensity, higher = more binding, comparable within an allelic series)"
same,binding signal,[14],"11.2 upbm affinity estimate (log intensity, higher = more binding, comparable within an allelic series)"
same,binding signal,[5],"11.2 upbm affinity estimate (log intensity, higher = more binding, comparable within an allelic series)"
same,binding signal,[6],"10.3 upbm affinity estimate (log intensity, higher = more binding, comparable within an allelic series)"
same,binding signal,[7],"10.6 upbm affinity estimate (log intensity, higher = more binding, comparable within an allelic series)"
CGAGGCAC,binding signal,[1],"9.52 upbm affinity estimate (log intensity, higher = more binding, comparable within an allelic series)"
same,binding signal,[12],"9.57 upbm affinity estimate (log intensity, higher = more binding, comparable within an allelic series)"
same,binding signal,[2],"9.5 upbm affinity estimate (log intensity, higher = more binding, comparable within an allelic series)"
same,binding signal,[3],"9.56 upbm affinity estimate (log intensity, higher = more binding, comparable within an allelic series)"
CCTGCCCC,binding signal,[4],"9.15 upbm affinity estimate (log intensity, higher = more binding, comparable within an allelic series)"
same,binding signal,[5],"9.01 upbm affinity estimate (log intensity, higher = more binding, comparable within an allelic series)"
same,binding signal,[6],"9.07 upbm affinity estimate (log intensity, higher = more binding, comparable within an allelic series)"
same,binding signal,[7],"9.13 upbm affinity estimate (log intensity, higher = more binding, comparable within an allelic series)"
GCTGCGCC,binding signal,[13],"8.05 upbm affinity estimate (log intensity, higher = more binding, comparable within an allelic series)"
same,binding signal,[14],"8.03 upbm affinity estimate (log intensity, higher = more binding, comparable within an allelic series)"
same,binding signal,[15],"6.8 upbm affinity estimate (log intensity, higher = more binding, comparable within an allelic series)"
same,binding signal,[16],"6.45 upbm affinity estimate (log intensity, higher = more binding, comparable within an allelic series)"
same,binding signal,[17],"6.48 upbm affinity estimate (log intensity, higher = more binding, comparable within an allelic series)"
AGACCAGC,binding signal,[4],"9.21 upbm affinity estimate (log intensity, higher = more binding, comparable within an allelic series)"
same,binding signal,[5],"9.31 upbm affinity estimate (log intensity, higher = more binding, comparable within an allelic series)"
same,binding signal,[6],"9.23 upbm affinity estimate (log intensity, higher = more binding, comparable within an allelic series)"
same,binding signal,[7],"9.29 upbm affinity estimate (log intensity, higher = more binding, comparable within an allelic series)"
CGCTGGCC,binding signal,[4],"9.12 upbm affinity estimate (log intensity, higher = more binding, comparable within an allelic series)"
same,binding signal,[5],"9.12 upbm affinity estimate (log intensity, higher = more binding, comparable within an allelic series)"
same,binding signal,[6],"9.1 upbm affinity estimate (log intensity, higher = more binding, comparable within an allelic series)"
same,binding signal,[7],"9.18 upbm affinity estimate (log intensity, higher = more binding, comparable within an allelic series)"
CCTGTGGA,binding signal,[13],"8.17 upbm affinity estimate (log intensity, higher = more binding, comparable within an allelic series)"
same,binding signal,[14],"8.04 upbm affinity estimate (log intensity, higher = more binding, comparable within an allelic series)"
AGGCGCGC,binding signal,[9],"6.59 upbm affinity estimate (log intensity, higher = more binding, comparable within an allelic series)"
same,binding signal,[10],"6.72 upbm affinity estimate (log intensity, higher = more binding, comparable within an allelic series)"
same,binding signal,[11],"6.44 upbm affinity estimate (log intensity, higher = more binding, comparable within an allelic series)"
CGGGGGGA,binding signal,[12],"8.99 upbm affinity estimate (log intensity, higher = more binding, comparable within an allelic series)"
CTGGAGCC,binding signal,[13],"7.69 upbm affinity estimate (log intensity, higher = more binding, comparable within an allelic series)"
same,binding signal,[14],"8.02 upbm affinity estimate (log intensity, higher = more binding, comparable within an allelic series)"
ACCCCCGT,binding signal,[9],"6.28 upbm affinity estimate (log intensity, higher = more binding, comparable within an allelic series)"
same,binding signal,[10],"6.2 upbm affinity estimate (log intensity, higher = more binding, comparable within an allelic series)"
same,binding signal,[11],"6.29 upbm affinity estimate (log intensity, higher = more binding, comparable within an allelic series)"
CGGGACCA,binding signal,[8],"9.71 upbm affinity estimate (log intensity, higher = more binding, comparable within an allelic series)"
CCAACGGA,binding signal,[15],"6.62 upbm affinity estimate (log intensity, higher = more binding, comparable within an allelic series)"
same,binding signal,[16],"6.69 upbm affinity estimate (log intensity, higher = more binding, comparable within an allelic series)"
same,binding signal,[17],"6.66 upbm affinity estimate (log intensity, higher = more binding, comparable within an allelic series)"
CCAGCTCG,binding signal,[13],"8.09 upbm affinity estimate (log intensity, higher = more binding, comparable within an allelic series)"
same,binding signal,[14],"8.29 upbm affinity estimate (log intensity, higher = more binding, comparable within an allelic series)"
GAGCCGGC,binding signal,[8],"9.46 upbm affinity estimate (log intensity, higher = more binding, comparable within an allelic series)"
same,binding signal,[1],"9.47 upbm affinity estimate (log intensity, higher = more binding, comparable within an allelic series)"
same,binding signal,[2],"9.45 upbm affinity estimate (log intensity, higher = more binding, comparable within an allelic series)"
same,binding signal,[3],"9.45 upbm affinity estimate (log intensity, higher = more binding, comparable within an allelic series)"
